The supplement of paper PMC10338343
± gives the standard deviation. Whole data set: some 6,200 sequences, median “pre-steady-state target cleavage rate” near 0.29, cut for the highest 2% near 2. The sample holds the highest values, similar sequences and a random draw of the others, so the mix is not that of the screen.

Tested on: MIWI (PIWIL1) piRISC loaded with piRNA #1 (30 nt)
Assay: pre-steady-state target cleavage rate (min^-1); MIWI and MILI are mouse PIWI proteins and EfPiwi is from a freshwater sponge; tags in brackets are library labels; higher = faster piRNA-guided slicing of the target
Conditions: guide: piRNA #1 5'p-UGAGGUAGUAGGUUGUAUAGUAUCCAGAGG; auxiliary factor: 500 nM mouse GTSF1
Description: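 Cleave-'n-Seq: a library of target RNAs (target site embedded in constant flanks, ACAGCATTCCGCGTTAGTGATATCCG... 5' flank; DNA-blocked outside the site) at 0.1 nM was incubated with 1 nM active mouse MILI or MIWI piRISC (synthetic 5'-monophosphorylated piRNA guide) with or without 500 nM mouse GTSF1 at 33 °C for 1 min to 16 h. Uncleaved targets were sequenced and normalised to non-target controls, and the pooled three trials were fitted to a burst-and-steady-state model to give the pre-steady-state cleavage rate (min^-1; k3 is constrained to at most 1e-4). Sequence is the target site only; target names encode pairing extent (gX:gY) and contiguous / 1-mismatch / 2-mismatch / bulge geometry. Fits with R² ≤ 0 are excluded.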

Sequence	pre-steady-state target cleavage rate
CCUCUGGUUACUAUACAACCUACUACCUCA	2.29 ± 0.13
CCAGUGGAUACUAUACAACCUACUACCUCA	2.01 ± 0.11
GCUAUGGAUACUAUACAACCUACUACCUCA	1.93 ± 0.092
GGAGACCAAACUAUACAACCUAGUACCUCA	0.226 ± 0.033
CCUCUUGGAUACUAUACAACCUACUACCUCA	2.3 ± 0.12
GCUCUGCAUACAAUACAACCUACUACCUCA	1.82 ± 0.13
GCUCUGCUUACUAUACAACCUACUACCUCA	1.96 ± 0.12
CCUACUGGAUACUAUACAACCUACUACCUCA	2.04 ± 0.11
GCUCUGGAUAGUAUACUACCUACUACCUCA	0.858 ± 0.049
GGUCAGGAUACAAUACAACCUACUACCUCA	1.69 ± 0.1
CCUCUGCAUACAAUACAACCUACUACCUCA	2.02 ± 0.12
GCUCAGGAUACUAUACAACCUACAACCUCA	0.866 ± 0.076
GGAGACCUUACUAUUCAACCUACUACGUCA	0.678 ± 0.064
GGAGACCUAUCUAUACUACCUACUACCUCA	0.0899 ± 0.011
GCUCAGGAUACUUUACAACCUACUACCUCA	1.81 ± 0.11
CCUCUGCAUACUUUACAACCUACUACCUCA	2.13 ± 0.15
CCUCUGGUUACUAAACAACCUACUACCUCA	2.34 ± 0.16
CCCUGGAUACUAUACAACCUACUACCUCA	2.52 ± 0.18
GGAGACCUAUGUAUACAACCUACUCACCUCA	0.144 ± 0.027
GGAGACGAUACUAUACAACCUACAUCCUCA	0.342 ± 0.029
CCUCGGAUACUAUACAACCUACUACCUCA	1.96 ± 0.13
GCACUCGAUACUAUACAACCUACUACCUCA	1.43 ± 0.059
GGAGACCUAACUAUACAACGUACUAGCUCA	0.024 ± 0.0084
CCUCUGGUUACUAUACAACCUACAACCUCA	1.28 ± 0.089
GGUCUGGAUACAUACAACCUACUACCUCA	1.44 ± 0.11

Sequence	pre-steady-state target cleavage rate
GGAGUGGAUACUAUACAACCUACUCACCUCA	0.793 ± 0.088
GGUCUCGAUACUAUACAACCUACUACCUCA	1.83 ± 0.12
CCUCUGGAUAGUAUACAACGUACUACCUCA	0.0367 ± 0.011
CCUCUGGAUACUAUACAACCUACUACCUCCA	2.27 ± 0.14
CCUCUGGAUACUAAACAACCUACAACCUCA	1.48 ± 0.12
GGUCUGGAUAGUAUACAUCCUACUACCUCA	0.741 ± 0.083
CCUCUGGUUACUAUUCAACCUACUACCUCA	2.15 ± 0.14
GGAGACCUAUCUAUAGAACCUAGUACCUCA	0.0363 ± 0.0089
GGACUCCAUACUAUACAACCUACUACCUCA	1.67 ± 0.11
CCUCUGGAUACUAUACAACCUACUACCUUCA	1.88 ± 0.12
GGAGACGAUACGUAUACAACCUACUACCUCA	1.4 ± 0.13
GGUCUGGAUAGUAUACAACCUACUACGUCA	0.583 ± 0.055
GGUCGGGAUACUAUACAACCUACUACCUCA	1.66 ± 0.11
GGAGUGGAUACUAUACUACCUACUACCUGA	0.329 ± 0.052
GGAGACCUAACUAAACAACCUACUAGCUCA	0.0502 ± 0.019
GGAGACCUUACUAUACAACCUACUUCCUCA	0.399 ± 0.035
GGAGUGCAUUCUAUACAACCUACUACCUCA	1.32 ± 0.11
GGAGACCUUAGUAUACAACCUACAACCUCA	0.0975 ± 0.018
GGACUGCUUACUAUACAACCUACUACCUCA	1.54 ± 0.14
GGACUGGCAUACUAUACAACCUACUACCUCA	1.68 ± 0.12
GCUCUGGAUAUAUACAACCUACUACCUCA	1.62 ± 0.086
CCUCUCGAUACAAUACAACCUACUACCUCA	2.17 ± 0.14
CCACUGGAUUCUAUACAACCUACUACCUCA	2.08 ± 0.12
GCCCUGGAUACUAUACAACCUACUACCUCA	2.17 ± 0.12
GGACUGGAUACUAUACAACCUACUACCUCCA	2.19 ± 0.17

Sequence	pre-steady-state target cleavage rate
CUCUGGAUACUAUACAACCUACUACCUCA	2.17 ± 0.14
GGAGUGGAUACUAUACAAGCUACUUCCUCA	0.374 ± 0.031
GGAGUGGAUACUAUACAACCUACAACCUCA	0.314 ± 0.037
GCUCUGGAUACUAUACAACCUACUACCUAA	1.83 ± 0.12
CCUCUGGAUACUAUACAACCUAUUACCUCA	2.07 ± 0.13
GGACUCGAUACAAUACAACCUACUACCUCA	1.46 ± 0.095
GGACUUGAUACUAUACAACCUACUACCUCA	1.73 ± 0.12
GGAGACCAUACUAUACAACCUACUACCUCU [g2:g23:cont:t1U]	1.7 ± 0.11
GCUCUGGAUACUAUACAACCUACUACCUA	1.37 ± 0.1
GCUGACGAUACUAUACAACCUACUACCUCA	1.84 ± 0.1
GGAGAGGAAACAAUACAACCUACUACCUCA	0.95 ± 0.079
GGUCUGGAUACAAUACUACCUACUACCUCA	1.09 ± 0.092
GGACUGGAUACUUAUCAACCUACUACCUCA	0.719 ± 0.1
GGAGACCAUACUAAUACAACCUACUACCUCA	0.978 ± 0.08
GGAGAGCAUACUAUACAACGUACUACCUCA	0.557 ± 0.036
GGAGUGGAUACUAUACAACCUACUAACCUCA	0.901 ± 0.053
CCUCUCGAUACUAUUCAACCUACUACCUCA	2.27 ± 0.15
CCUCAGGAUUCUAUACAACCUACUACCUCA	2.24 ± 0.13
GGAGACCUAUCUAUACUACCUACAACCUCA	0.0031 ± 0.0021
GGAGACCUAUGAUAUCAACCUACUACCUACA	< 0.0001
GGUGUGCAUACUAUACAACCUACUACCUCA	1.73 ± 0.1
GGAGACCUAAAUAUACAACCUACUACCUCA	0.106 ± 0.021
CCUCUGGUUACUAUACAACCUACUACCACA	1.79 ± 0.14
GGAGUGGAUACUACACAACCUACUACCUCA	1.71 ± 0.097
GCUCUAGAUACUAUACAACCUACUACCUCA	2.09 ± 0.12
